Hit rate of the full screen: of about 53,000 sequences, about 3,700 (7%) were called active.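 The calls were made as follows: active = gene knockdowns whose robust z-score for IL-1 alpha signal is at least 2 or at most -2, so actives lie on both sides; inactive = the rest.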 The entries come from a sample that favours actives as a whole.

A short description of the assay: Components of the Cytosolic LPS Sensing Pathway: Gene Identification via Genome-wide siRNA Screen.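 Also: robust z of the log signal after scaling to non-targeting control siRNA wells of the plate.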 The conditions noted are these: RAW264.7 macrophages, IL-1a HTRF, actives lie on both sides, screened at 100 nM (by protocol), cells primed 5 h with Pam3CSK4 first. In a few lines:
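Three distinct siRNAs per gene were tested singly at 100 nM in RAW264.7 macrophages. Following Pam3CSK4 priming and 24 hour LipidA transfection, IL-1a secretion was read by HTRF.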
Background: In TR-FRET formats the signal depends on donor and acceptor labels being close together.
As to “GGUGUACUUUAUCUCACGATT against Olfr6”, the z-score is 1.1 (inactive).
GGGACCAUUCUGAAGAUGATT against Acot7: the z-score was -1.76 (inactive).
Regarding GGUCAAUUCUUUGUGAUGATT against Usf1, the z-score is -0.609 (inactive).
“GCCCUACCUUACCUGAUACTT against Rab17”: the z-score was 2.03 (active).
In the case of GGAUCUGAUCCAGACUUCUTT against Ndrg1, the z-score is 2.05 (active).
As for GGUGGCUUUAGGGAACAUUTT against Dctn3, the z-score is 0.369 (inactive).
GGGCAUUGUUGAGCACCUUTT against Pgap6: the z-score is -1.81 (inactive).
Next, GCCUGUCAACUACCCAUAUTT against Ergic3: -1.13 (inactive).
Next, GCUCUAUAGUGACCAAUGUTT against Gcgr: -0.072 (inactive); GGUGCAAACUAAAAAUCUUTT against Enc1: 2.73 (active); GGCGGAGAGGAAAUCUAUGTT against Mycs: 1.4 (inactive).
GGCUCCAUAUGGAAUGCAGTT against Ets2: the z-score is 0.571 (inactive).
Next, CCAUUGUAGUCAGUCAAAUTT against Pip: -0.498 (inactive).
Turning to GGAUCCGAACAUCCUCAGGTT against Hr, the z-score was -2.22 (active).
On to GGACAAAGUAUUUGUGACCTT against Cd3d, for which the z-score was 0.00913 (inactive).
Next, CCCAUCCAUACAAAAAUGATT against Polm: -1.73 (inactive).
Turning to GGCUCCAGUAAUUGAUAAATT against Sycp3, the z-score is -0.0955 (inactive).
Turning to GCUUCUAUUUUGGAUGAUGTT against Skint10, the z-score is -1.2 (inactive).
GCACUGGAAUGUCAUCUCGTT against Casp3: the z-score was 2.9 (active).
Next, CGGGAAUAAGAUCUUUCUGTT against Zbtb22: 1.43 (inactive); GCCAAAUCAUGGGUCUGGUTT against Npas3: 0.969 (inactive).
Next, GGAUAACAGAGAUUUCUCCTT against Il15ra: 0.0534 (inactive).
For CCUAGAAAUGAUUGUUGUUTT against Ncapg2, the z-score was 1.98 (inactive).
Next, GGAUGUUAUUCGCCACGCGTT against Zfp335: -0.134 (inactive); GGAAUGUGUCUUCUCAAGUTT against A530021J07Rik: 2.35 (active).
The figure for GGACUUUUGUGUAUAGUUATT against Smad1 is 1.59 (inactive); for CGACUUCAUAAGGUAUGCATT against Tnfrsf22 it is -0.793 (inactive).
The figure for GGAGAUCCCGUCACUAUCUTT against Lrrc61 is -0.439 (inactive); for GGAGGACGUAACUAAAUCATT against Napepld it is -0.934 (inactive).
Turning to “GGAAAAUGCUGUCCAGUGGTT against Rdh11”, the z-score is -0.858 (inactive).
The figure for GGCUACGAUCCUACAGUGGTT against Rhebl1 is -0.283 (inactive).
With CCAUCCUCAACAAGAUCGATT against Rab4b, the z-score is 2.25 (active).
For the sequence CCCAAAGAAUUAUGAGUGUTT against Gpr149, the z-score is -0.678 (inactive).
Take GGUUGGCUUGGAAAUGGGATT against Nanos2: the z-score was 1.7 (inactive).
For the sequence GGAUCCAAGGGCAAAAGAUTT against St6galnac1, the z-score was -1.36 (inactive).
Turning to GGAUCACUCUAAUUCAGAUTT against Fcamr, the z-score was 1.93 (inactive).
GGAAGUUUUGGGAGUGUGUTT against Map3k20: the z-score was -1.08 (inactive).
As for GGGAAUAUUUGGAUAACUUTT against Pak7, the z-score was 4.24 (active).
Take GGGCUUUCACACAAUCCCUTT against Kcns1: the z-score is -0.362 (inactive).
Next, GGAGUCCAAGUUUAAGGAATT against 4930522H14Rik: -1.65 (inactive).
The figure for GGAACCACUGCUUUCAAAATT against Cd36 is 0.83 (inactive); for GGAUGAAAAAUCAGUACUUTT against Aadac it is -2.02 (active).
With GGUUCAAAAGUCGAGCGAATT against Nudt9, the z-score was -0.137 (inactive).
Next, GGGAAACAAAAAGCAGAUATT against Ccdc47: 0.325 (inactive); GGUUCGUAAAAUUAUUAGGTT against Vcl: 1.09 (inactive); GGAAAAGCUUUUGUUCCCATT against Tfb1m: 2.58 (active).
In the case of GGUACAGAACAUGUUCUAATT against Klf4, the z-score is 1.18 (inactive).
Next, CGAUCUGUGAUUGAACCACTT against Pak1: -0.0456 (inactive).
Consider GCCCUCUUGUGAUUAAGCATT against Esr1, for which the z-score is -0.959 (inactive).
The figure for GCUAGUCAGAAGAAGUACUTT against Actrt2 is -0.402 (inactive); for CCCGUAACCAUUUACUGGUTT against Tyro3 it is 0.85 (inactive).
Turning to GGAGCUACCUCUGGAUACATT against Tmem269, the z-score was 1.28 (inactive).
With GCGCAGAACCCAGAUGAAGTT against Necap2, the z-score is 0.836 (inactive).
For GGGCUUGUAGAUGUGCGUATT against Hic2, the z-score was 3.32 (active).
The figure for GGCAUCAAGCAAUUCACUCTT against Zfp455 is 1.14 (inactive); for GGAUAUGACUAGGUGAAUUTT against Ebf3 it is -1.04 (inactive).
For the sequence CCUUGGACUUGAGUUCCAATT against Ssu2, the z-score is 1.58 (inactive).
For CCUAUAAAGCUCUAAAGGATT against Caprin1, the z-score was 0.115 (inactive).
Next, GGAAAAGGUGACCUGUCUCTT against Slc44a1: -1.77 (inactive); GGUUCAGAAUUUAACCUUATT against Phc3: 3 (active).
For GGUGAGCAAAGCCAAGAAGTT against Sgpl1, the z-score was -1.42 (inactive).
For the sequence GGGCUUCAGAAAAUCCAGGTT against Dclre1a, the z-score is -0.447 (inactive).
Next, CCACCACCAUCUAAAUAUATT against Ckap2l: -1.62 (inactive); “CCCGGAGCUUGAAUUACUGTT against Usp7”: 2.36 (active).
Consider CCUCUACAUCCAGGAAUGATT against Map4k1, for which the z-score is -0.546 (inactive).
For the sequence CGGAAAAGAUCCCUAUUGUTT against Adam5, the z-score was 0.373 (inactive).
For GGUCUCCAUUUCUUUCUGCTT against Nmd3, the z-score was -0.952 (inactive).
The figure for GGAGUCAGUACUGUAAAAUTT against Rin2 is -1.91 (inactive); for “GGACUUUGUGAAGGACUCUTT against Gatd1” it is -2.56 (active).
The figure for GGUGUUGGAAGAGAUGCUGTT against Ap3m2 is 0.405 (inactive); for GCUUUCACUAAUCAGUACATT against Setd5 it is -0.0813 (inactive).
Next, CCUAAAGGUUCCCAACAGUTT against Serpinb3d: -0.517 (inactive); CCCGAUUACUGGAGUUAAATT against Kbtbd7: 2.32 (active); GGAAUGUCGAAUUGAUUGUTT against Klrb1b: 0.524 (inactive).
CCGAAAGGCUGGUACAUUCTT against Kin: the z-score is -0.494 (inactive).
As to GGUGUUCUACUGUGCAUUATT against 9330132A10Rik, the z-score was 0.578 (inactive).
On to GGUGCAAGAUCAAGAACUGTT against C1ra, for which the z-score is 2.78 (active).
Next, CGAAGGACCAGGGAAUCUGTT against Tsg-5: -0.793 (inactive); GGUUAUUUCUGAAAUGUGCTT against Fbxl4: -1.3 (inactive); CGAAAUUGCUGACUCAGAATT against Arl6ip6: 0.549 (inactive).
Take CCACUAAUCUUCUUCUACATT against Olfr1311: the z-score is -2.08 (active).
Take GGGAAUCAUGAUAUGUUUCTT against Tmem186: the z-score is -0.217 (inactive).
As to GGGUAAAAGUAGCUGCCCUTT against Trp53inp2, the z-score was -0.401 (inactive).
Take GCAGUCACCUUCAAAAAAATT against Zfp960: the z-score was 1.08 (inactive).
Take CCUGUUACCCUAUAUUUUGTT against Vmn1r82: the z-score was -1.02 (inactive).
The figure for CGGAAUGUAGGACACGAAUTT against Ltb is -0.267 (inactive).
The figure for GGACAACAUGAACUGUCAGTT against Snrpd3 is -2.74 (active).
Next, GCAAGUGUUAGAACACAAGTT against Cish: 0.823 (inactive); CCAGCUAGUGAUGUCAAAATT against Bri3bp: -0.0406 (inactive); CCCUGGUUGUUUGUAGAGUTT against Armt1: 2.38 (active).
For the sequence GCGUGGAUAGUUUCACAGCTT against Fbp1, the z-score was -0.142 (inactive).
With CCAAGUUCAUUCUUUUUGCTT against Cobll1, the z-score is 1.2 (inactive).
As for CCCAUCAAUAUCAUAUCCATT against Car7, the z-score was -2.34 (active).
In the case of GGUCAGGUUGAGGACAUAATT against Vwa1, the z-score was 1.28 (inactive).
GGAACUAUUUUUUACCCAATT against Dclre1a: the z-score is -0.497 (inactive).
As for GCGAACUUUUACAUUUCGATT against Gmpr, the z-score is 0.272 (inactive).
For GGCGAAUGAAGGUUUCUGGTT against Pex11b, the z-score was -0.581 (inactive).
Next, GGCAAUGAGACAAUUGUCATT against Cpe: -0.638 (inactive); UUCCCACUCUGACUAUUUUTT against Olfr970: -0.0332 (inactive).
In the case of CGACUACAAUGGGCUCAAGTT against Kifc3, the z-score was -2.1 (active).
In the case of GGACAAGUCGAGUUUCAAGTT against Zfp503, the z-score was 1.98 (inactive).
Consider GGAUAUUCAUGUUUCAUUGTT against Vipr2, for which the z-score was 0.836 (inactive).
The figure for GCAGAUGUACUCUAAGGGUTT against Adam23 is 1.17 (inactive); for GGUUGUCAAGAAAUUACCCTT against Marchf10 it is 2.14 (active); for GCCAAAACUCUGUUAGAUATT against Anapc7 it is -0.931 (inactive).
As for GCAUCACGUAUGUGAUUUGTT against Dmrtc1a, the z-score is -0.569 (inactive).
Next, GGUACUUCUCAUGGAUAAATT against Vps45: -0.234 (inactive); GCAUUUAAUGGCAUUACUGTT against Otol1: 0.596 (inactive).
